# Tau fibril FP: blocks human tau fibril formation measured by polarization; P10636; K18 P301L tau heparin fibrillization, Alexa594 FP, 6 h; Potency, µM (top dose mostly 57.7 µM), inactives show top-dose activity, negative = inhibition, most hits filed as inhibitors; hit rate 0.39% among 280,000; AID 1468; also: potency is read from the fitted curve at half-maximal effect; nearly all actives have a fitted effect of over 55% in size
# Target sequence (P10636 561-689 P618L limits assumed): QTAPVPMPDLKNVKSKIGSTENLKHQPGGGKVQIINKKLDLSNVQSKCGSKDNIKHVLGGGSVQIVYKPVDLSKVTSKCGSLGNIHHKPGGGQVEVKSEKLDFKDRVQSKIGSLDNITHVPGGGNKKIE
#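 K18 P301L tau (15 uM unlabeled/0.24 uM Alexa 594-labeled, final) + compound + heparin 20 uM final; 100 mM NaOAc pH 7; 6 hr 37 C; ThT 30 uM final added, 1 hr RT; FP ex 555/em 632 nm.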
# Sfp PPTase inh: inhibitors of Bacillus subtilis Sfp phosphopantetheinyl transferase; Q9F4F7; Biochemical Sfp PPTase activity, qHTS; Potency, µM, for the others: largest response in the series, negative = inhibition, actives largely listed as inhibitors; hit rate 3.5% among 310,000; AID 1490;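 also: the enzyme is Sfp with the accession as filed and its product quenches rhodamine fluorescence; potency is read from the fitted curve at half-maximal effect; 0% = enzyme reaction without inhibitor and -100% = no enzyme wells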
#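 Compounds were incubated with enzyme (final 15 nM) for 15 min at room temperature before substrate addition started the reaction. Fluorescence at 525 nm excitation, 598 nm emission was recorded immediately and after 30 minutes.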
# Tau fluor counter: counter-screen for tau fibril formation inhibitors; hit rate 0.93% among 280,000; AID 1463; tau K18 P301L Alexa594 fluorescence, heparin fibrillization; Potency, µM (highest dose often 57.7 µM), for the others: at the highest dose activity change, negative = decrease; also: potency is read from the fitted curve at half-maximal effect; nearly all actives have a fitted effect of over 55% in size
#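 Human tau K18 P301L (15 uM unlabeled, 0.24 uM Alexa 594-labeled) in 100 mM sodium acetate pH 7 with 20 uM heparin, 6 hr at 37 C. ThT 30 uM added, 1 hr ambient; Alexa 594 FP and total fluorescence read at 555/632 nm.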
# Tau ThT inhib: inhibitors of human tau fibril formation, thioflavin T binding | P10636 | recombinant tau K18 P301L (four-repeat tau fragment), heparin-induced fibrillization, ThT fluorescence | Potency, µM (highest dose often 57.4 µM), without a hit: top-dose activity, negative = inhibition, usual class: inhibitors | hit rate 2.1% among 270,000 | AID 1460; also: potency is read from the fitted curve at half-maximal effect; nearly all actives have a fitted effect of over 55% in size
#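 Heparin-induced (20 uM) aggregation of recombinant human K18 P301L tau, 15 uM unlabeled with 0.24 uM labeled, pH 7 acetate buffer, 6 hr at 37 C with compound. Fibrils quantified by 30 uM ThT fluorescence after 1 hr ambient incubation.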
# Coupling enz: counter-screen for Giardia aldolase inhibitors: coupling enzyme system; activity change, negative = inhibition, % at 58.2 µM, hits read low; AID 2472; hit rate 0.67% among 290,000; coupling enzyme system counterscreen, AmpLite Red fluorescence; in the data active = activity change below about -30%
#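 Compounds tested against the coupling enzymes alone at 57.5 uM final; readout was AmpLite Red fluorescence (525/598 nm) after 20 min at RT.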
# * = called active by the depositor; ? = inconclusive; . = no result shown; [ ] = remark or other dose. A selection: hits, their analogues and other compounds. The true share with any hit is near 5.2%. Unless noted, calls follow the shape of the dose curve; as a rule, active = well fitted curve in the direction sought with a large enough effect; inconclusive = small, poorly fitted or top-dose-only effect, or another doubt; inactive = no such curve, though single readings can be large; an effect the other way counts as inactive or inconclusive. Unless noted, % is scaled to controls: 0 for no effect and ±100 for the full control effect.
SMILES,Tau fibril FP,Sfp PPTase inh,Tau fluor counter,Tau ThT inhib,Coupling enz
CC1=[N+](C)c2c(ccc3cccnc23)C1(C)C,?,11µM*,7.1µM*[fluorescent],7.1µM*,-58*
CCOC(=O)CSC1=NC(=O)/C(=C/c2ccc(Br)cc2)S1,-14%,56µM*,-20%,?,10
COc1cc(/C=N\Nc2ccc([N+](=O)[O-])cc2)ccc1OCC(=O)Nc1ccc(C)c(C)c1,2%,-25%,7.1µM*[quencher],1.6µM*,0
O=C(Cn1nnc(-c2ccccc2NC(=O)c2ccccc2)n1)Nc1ccc2c(c1)OCCO2,?,-18%,-23%,?,3
CCc1ccccc1NC(=O)Cn1nc2c3cc(F)ccc3n(Cc3cccc(C)c3)cc-2c1=O,2%,.,-4%,?,.
Cc1ccc(NC2=C(NC(=O)c3ccccc3)C(=O)c3ccccc3C2=O)cc1Cl,?,10µM*,?,16µM*,-48*
CN(C)c1ccc(N=Nc2ccc(S(=O)(=O)O)cc2)c2ccccc12,2%,7%,?,5µM*,5
CCOC(=O)C1=C(C)NC(SCc2cc(=O)[nH][nH]2)=C(C#N)C1c1cccs1 (stereo unspecified),?,?,?,13µM*,3
Cc1ccc(S(=O)(=O)c2nc(Nc3ccccc3)sc2Cl)cc1,?,15%,14µM*[quencher],-1%,1
COc1ccc(CCNC(=O)CCCCn2c(=O)c3ccccc3n(Cc3ccc(Cl)cc3)c2=O)cc1OC,0%,.,-9%,-15%,.
COc1ccc(S(=O)(=O)c2cn(C)c3cc(N4CCOCC4)c(F)cc3c2=O)cc1,1%,.,-1%,-2%,.
CCc1ccc2[nH]c(=O)c(C(c3nnnn3Cc3ccco3)N3CCC(C)CC3)cc2c1 (stereo unspecified),6%,6%,-21%,-13%,-1
CCN(CC)S(=O)(=O)c1ccc(NC(=O)NCc2noc3ccc(C)cc23)cc1,14µM*,.,13µM*[quencher],8%,.
CCCOc1ccc(/C=C/C(=O)Nc2sc(C)c(C)c2C(=O)OCC)cc1OC,?,.,-20%,28µM*,.
N#C/C(=C\c1ccc(O)cc1)c1nc2ccccc2o1,-12%,4%,?,?,5
Cc1ccc(-c2cc(-c3ccccc3)c(C#N)c(N)n2)o1,5%,7.9µM*,-12%,?,-2
CC1=Nc2ccccc2/C1=C\c1nc(-c2ccccc2)oc1O,?,-4%,7.9µM*[quencher],5µM*,-10
Cc1cccc(NC(=O)CN2C(=O)N/C(=C\c3cccn3-c3cccc(C(=O)O)c3)C2=O)c1,-2%,50µM*,-3%,-20%,-1
CCCOc1ccc(S(=O)(=O)NCCN2CCOCC2)c2ccccc12,3%,3%,1%,-9%,0
S=C(NCCSCc1ccc(Cl)cc1Cl)Nc1ccccc1,?,15%,?,-15%,2
Cc1ccc(N2CCN(C(=O)Nc3cn(CC(C)C)c(=O)c4ccccc34)CC2)c(C)c1,2%,.,-16%,?,.
COc1ccc(-n2ccnc(NCc3ccccc3OC)c2=O)cc1,3%,.,-17%,-6%,.
COc1ccc(-c2nc3oc4cc(OC)ccc4c(=O)c3c(=O)n2Cc2ccco2)cc1,-4%,25µM*,-3%,?,-1
COC(=O)c1ccc2c(=O)n(NC(C)=O)c(=S)[nH]c2c1,-4%,4µM*,5%,-12%,4
O=C(NCCO)Nc1ccc2nsnc2c1,-4%,11%,6%,4%,-4
SMILES,Tau fibril FP,Sfp PPTase inh,Tau fluor counter,Tau ThT inhib,Coupling enz
O=c1cc(-c2ccc(F)cc2F)[nH]c2ccc(F)cc12,1%[81.3 µM],-4%,-6%[81.3 µM],-3%[81.4 µM],2
Cc1ccc(-c2cc(C(=O)N3CCN(S(=O)(=O)c4ccc(Br)s4)CC3)[nH]n2)c(C)c1,-9%,.,-7%,-3%,.
CCCn1nc([N+](=O)[O-])c(C(C#N)c2nc3ccccc3s2)c(Cl)c1=O (stereo unspecified),18µM*,17%,5µM*[quencher],4µM*,5
CN(C)c1ccc(NC(=O)CCSc2nc(-c3ccco3)cc(C(F)(F)F)n2)cc1,1%,.,?,?,.
COc1ccc(N2CCN(S(=O)(=O)c3ccc(CC(C)C)cc3)CC2)cc1,3%,.,-17%,4%,.
Cc1ccc(-c2ccc(C(=O)Nc3cccc(F)c3)o2)c2ccccc12,-9%,71µM*,?,?,-28
Cc1ccc(C(=O)N/N=C\c2ccc(-c3ccc([N+](=O)[O-])cc3)o2)cn1,6%,-16%,-29%,3.2µM*,1
CC(C)(Sc1cc(C(C)(C)C)c(O)c(C(C)(C)C)c1)Sc1cc(C(C)(C)C)c(O)c(C(C)(C)C)c1,?,10%,-8%,-14%,1
O=[N+]([O-])c1cc2oc3c(c2c(C=NCc2ccccc2)c1O)CCCC3,?,8%,-11%,5µM*,-29
O=C(O)CNc1ccccc1C(=O)O,0%,-12%,-7%,-7%,-3

# Bioassay records (PubChem)
